For 90 molecules, max response, negative = inhibition results are on record in PubChem BioAssay AID652054 (National Center for Advancing Translational Sciences (NCATS), 2013).

Screen size: about 360,000 compounds; about 9,100 (2.5%) were called active. Another 4% or so got no clear call; they are omitted. No stated cut-off is given here; in the data, active means max response below about -50%; inconclusive means no clear call, values can overlap the other calls; inactive means above that. This excerpt belongs to a sample that is enriched for actives.
On the % scale 0 is the no-effect control and ±100 the full control effect.

Chain of D(3) dopamine receptor (Homo sapiens) (P35462 whole entry, looked up): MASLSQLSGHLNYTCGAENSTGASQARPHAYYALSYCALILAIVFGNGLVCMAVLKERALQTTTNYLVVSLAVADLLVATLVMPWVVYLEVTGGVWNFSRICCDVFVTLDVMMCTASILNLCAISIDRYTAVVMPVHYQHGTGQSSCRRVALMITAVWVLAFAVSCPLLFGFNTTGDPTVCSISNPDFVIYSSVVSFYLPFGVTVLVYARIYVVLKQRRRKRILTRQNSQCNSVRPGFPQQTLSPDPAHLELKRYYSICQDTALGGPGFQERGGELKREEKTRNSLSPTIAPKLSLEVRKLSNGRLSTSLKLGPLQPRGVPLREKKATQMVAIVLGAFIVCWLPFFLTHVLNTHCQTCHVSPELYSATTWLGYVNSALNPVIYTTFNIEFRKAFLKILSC

In the experiment the target is D(3) dopamine receptor (Homo sapiens) (UniProt P35462). The experiment can be described thus: qHTS of D3 Dopamine Receptor Antagonist: qHTS. The conditions noted are these: D3R cells, DiscoveRx beta-arrestin luminescence, antagonist mode; hits give low values. In a few lines:
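Cells expressing the human receptor were seeded at 1500 cells/well, incubated overnight at 37 degrees C in 5% CO2, then exposed to library compounds with dopamine controls for 90 minutes at 37 degrees C before luminescent detection.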
Take `CC1(C(=O)NCCc2c[nH]c3ccccc23)C=CC2(CCCCC2)N1C(=O)c1ccccc1` (stereo not given): the max response, negative = inhibition was 45.7% (inactive). As for `C=C(C)C(=O)O[C@H]1C/C(C)=C\C(=O)/C=C(\C)[C@H](O)[C@@H]2OC(=O)C(=C)[C@@H]21`, the figure is -61.4% (active); as for `O=C(CSc1nc2cccc(F)c2c(=O)n1-c1ccccc1)Nc1ccc2c(c1)CCC2`, -3.93% (inactive). Under `CCOC(=O)N1CCN(S(=O)(=O)c2ccc(C(=O)Nc3ccc(F)cc3F)cc2)CC1` stands -76.7% (active); under `O=C(NCC1CCCO1)c1ccc(S(=O)(=O)Nc2ccc(F)cc2)cc1` (stereo not given), -12.1% (inactive); under `CN(C)C(CNC(=O)Cc1ccc([N+](=O)[O-])cc1)c1ccccc1` (stereo not given), -19% (inactive).

As to `O=C(Nc1ccc(S(=O)(=O)N2CCc3ccccc3C2)cc1)c1ccccc1`, the max response, negative = inhibition was 19.5% (inactive). For `COC(=O)[C@H]1C[C@H](OC(=O)NCc2ccccc2)[C@@]2(O)CN(S(=O)(=O)c3ccc(C)cc3)CC2[C@H]1C(=O)OC` (stereo not given in full), the max response, negative = inhibition was -0.452% (inactive). `Cn1c(=O)c2cc(NC(=O)NCCc3cccs3)ccc2n1Cc1cccc(C(F)(F)F)c1`: the max response, negative = inhibition was 18.7% (inactive). Under `Cc1ccccc1CN1C(=O)CSCC1(C)C(=O)Nc1c(C)cccc1C` (stereo not given) stands 4.29% (inactive); under `CCC(O)C1CCN(Cc2cn(-c3ccc(OC)cc3)nc2-c2cccc(F)c2)CC1` (stereo not given), -73% (active); under `C#CCOCCOCCOCCNc1nc(N2CCN(C(=O)Cn3cc(CCO)nn3)CC2)nc(N2CCN(C(=O)[C@H](CCCCN)n3cc(CCCC)nn3)CC2)n1`, 15.4% (inactive).

In the case of `CN1CCN(C(=O)c2ccc(NC(=O)c3ccc(Br)o3)cc2)CC1`, the max response, negative = inhibition is 23.3% (inactive). Regarding `CCCC(=O)C1CCN(Cc2ccccc2)CC1`, the max response, negative = inhibition was -29.3% (inactive). Under `c1ccc(-c2nccc(-c3ccc(-n4cnc5ccccc54)cc3)n2)nc1` stands -53.4% (active); under `CN(Cc1c(F)cccc1Cl)C(=O)COC(=O)Cn1cnc2ccccc2c1=O`, 16% (inactive).

On to `CCOC(=O)C1=CC[C@@H](c2ccccc2)N(S(=O)(=O)c2ccc(C)cc2)[C@H]1c1ccc(CC)cc1`, for which the max response, negative = inhibition was 4.64% (inactive). For the molecule `COc1ccc(S(=O)(=O)N2CCCCC2c2cc(C(=O)NCc3ccc(F)cc3)no2)cc1` (stereo not given), the max response, negative = inhibition is 8.77% (inactive). Under `O=C(CCN1CCCCC1)N=Nc1c(O)[nH]c2ccccc12` stands -96.3% (active); under `Cc1c(C(=O)NCc2ccc(C#N)cc2)sc(=O)n1Cc1ccc(C(=O)N(C)C)cc1`, 16.1% (inactive).

In the case of `O=C(CNC(=O)c1ccc2ccccc2c1)Nc1ncccc1O`, the max response, negative = inhibition was 8.18% (inactive). As for `COc1ccc(NC(=O)C2(C)Cc3c(-c4cccc(NC(C)=O)c4)ccnc3O2)cc1OC` (stereo not given), the figure is 17.2% (inactive); as for `N#Cc1cccc(NC(=O)c2cc(C3CCCCN3C(=O)CCc3ccccc3)on2)c1` (stereo not given), -8.91% (inactive). Under `CN1CCC[C@@H]1CCO[C@](C)(c1ccccc1)c1ccc(Cl)cc1` stands -107% (active); under `CC1CCCN(CC(=O)Nc2cc(Cl)ccc2Oc2ccccc2)C1` (stereo not given), 0.948% (inactive). With `COCCCn1cc(CN2CC(N(C)C)CS2(=O)=O)nn1` (stereo not given), the max response, negative = inhibition was -10.8% (inactive).

On to `Cc1ccc(S(=O)(=O)C(C#N)c2nc3ccccc3nc2N2CCCC2)cc1C` (stereo not given), for which the max response, negative = inhibition was 17.6% (inactive). `COc1ccc(C(=O)N2CCC(C(=O)Nc3cccc(C)c3)CC2)cc1OC`: the max response, negative = inhibition was 9.36% (inactive). As for `CCN1CC=C2C(C#N)=C(N)C(C#N)(C#N)[C@H](c3ccoc3)[C@H]2C1`, the figure is -11.8% (inactive); as for `COc1ccccc1C(CNC(=O)c1cccc(S(=O)(=O)Nc2ccc(F)cc2)c1)N(C)C` (stereo not given), -23.9% (inactive). In the case of `CCOc1cc(CNCc2ccccn2)ccc1OCC(=O)NC(C)(C)C`, the max response, negative = inhibition is -58.7% (active). As for `CC1=C(C(=O)N2CCOCC2)CC(CC(=O)NCc2cccc3ccccc23)C(=O)N1CCC1=CCCCC1` (stereo not given), the figure is -26.6% (inactive); as for `Cc1ccc2c(c1)C1CN(C)CCC1N2S(=O)(=O)c1ccc(Oc2ccc([N+](=O)[O-])cc2)cc1` (stereo not given), -68.7% (active). Under `O=C(CSc1cccc[n+]1[O-])c1ccc(Cl)cc1` stands -3.66% (inactive); under `COc1ccc(C(=O)NC2=NCCS2)c(OC)c1`, 5.28% (inactive). Under `COc1cccc(-c2nc3nc(C)cc(C)n3c2NC2CCCCC2)c1` stands -19.4% (inactive); under `CCCCCCNS(=O)(=O)c1ccccc1Br`, 0% (inactive). `Oc1ccc(N=Nc2nccs2)c(O)c1`: the max response, negative = inhibition is -73.7% (active). In the case of `Cc1ccc(C)c(N2CCN(S(=O)(=O)c3ccc4c(c3)oc(=O)n4C)CC2)c1`, the max response, negative = inhibition was 19.9% (inactive). Take `Brc1ccccc1CN1CCC(Cc2ccccc2)CC1`: the max response, negative = inhibition was -26.3% (inactive). Consider `Cc1cc(C)c2nc(N(CCN(C)C)C(=O)/C=C/c3cccs3)sc2c1`, for which the max response, negative = inhibition was -2.22% (inactive).

Take `O=c1cc(CN2CCCCCCC2)c2c(ccc3ccccc32)o1`: the max response, negative = inhibition is 5.7% (inactive). For the molecule `Cc1ccccc1OCC(=O)Nc1ccc(N2CCN(C(=O)C(C)C)CC2)c(Cl)c1`, the max response, negative = inhibition is 26.3% (inactive).

Regarding `COc1ccc(NC(=O)COC(=O)C2COc3ccccc3O2)cc1` (stereo not given), the max response, negative = inhibition was -20.1% (inactive). As for `O=[N+]([O-])c1ccccc1/C=C/CN1CCCC(CO)C1` (stereo not given), the figure is -76% (active). Turning to `Fc1ccccc1OCCCCn1cncn1`, the max response, negative = inhibition was 2.5% (inactive). As for `O=C1NC(O)CCN1C1CC(O)C(CO)O1` (stereo not given), the figure is 11% (inactive); as for `COc1ccc(-c2ccc(C(=O)NCCN3CCOCC3)c3occc23)c(C)c1`, -78.2% (active); as for `CCc1ccc2c(c1)NC(=O)C2(C)Cc1ccc(OC(F)(F)F)cc1` (stereo not given), 16.6% (inactive). As for `CCN1C(=O)[C@@H]2[C@@H]3CN(S(=O)(=O)c4ccccc4C)[C@@H](c4ccc(Cl)cc4)[C@@H]3C(=O)C[C@@H]2C1=O`, the figure is -17.8% (inactive); as for `C/C=C(\C)C(=O)NCCN1C2=NC[C@H](Cc3ccc(O)cc3)N2C[C@@H]1Cc1ccc(OC)cc1`, -17.1% (inactive); as for `O=C(Nc1ccccc1Cl)/C(Cl)=C(\Cl)S(=O)c1ccccc1` (stereo not given), -94.9% (active). Under `COc1ccc(-c2nc3ccc(Br)cn3c2Cc2ccc(C)cc2)cc1OC` stands 33.3% (inactive); under `CCOC(=O)N1CCC(Nc2c(NCCN3CCN(c4cccc(Cl)c4)CC3)c(=O)c2=O)CC1`, 0.472% (inactive).

Consider `CC1=C(C(=O)N2CCOCC2)CC(CC(=O)NCc2cccs2)C(=O)N1CCCN1CCCC1=O` (stereo not given), for which the max response, negative = inhibition was 0% (inactive). With `CCOC(=O)c1cc2cc(OC)ccc2n1C1CCN(C)CC1`, the max response, negative = inhibition is -92.9% (active). Under `Cc1cc2oc(=O)cc(CN(C)Cc3ccccc3)c2cc1Cl` stands 9.91% (inactive); under `O=C(NCc1ccc2c(c1)OCO2)C12CC3CC(CC(C3)C1)C2`, 10.5% (inactive); under `O=C(NCc1ccc(F)cc1)c1cc(C2CCCCN2C(=O)c2ccccn2)on1` (stereo not given), -10.1% (inactive). As for `Cc1ccc(C(=O)NC(C)C(c2cccs2)N2CCOCC2)cc1C` (stereo not given), the figure is -24.7% (inactive); as for `NC(=O)c1ccc(NC(=O)COC(=O)c2ccc([N+](=O)[O-])cc2)cc1`, -15.1% (inactive); as for `Cc1cccc(CS(=O)(=O)c2ncc(Cl)c(C(=O)Nc3ccc(F)cc3)n2)c1`, -105% (active).

`Cc1ccc(CN2CCN(Cc3cn(C)nc3-c3ccccc3)CC2CCO)o1` (stereo not given): the max response, negative = inhibition is 3.14% (inactive). For the molecule `CN(c1ccc(C(=O)NCc2ccccn2)cc1)S(C)(=O)=O`, the max response, negative = inhibition is -116% (active). As for `COC(=O)[C@@]12C[C@@H](CC(=O)N3CCC(c4ccccc4)CC3)C(=O)N(Cc3ccccc3)C1=CCC(C)(C)C2`, the figure is 15.3% (inactive); as for `Cc1cc(C(=O)NC2CC(C)(C)Cc3c2cnn3-c2ccccc2)n[nH]1` (stereo not given), -0.849% (inactive); as for `CC1Cc2[nH][nH]c(=O)c2C(C2CCCC2)O1` (stereo not given), 0% (inactive). In the case of `Cc1cccc(C)c1OCCN1CCOCC1`, the max response, negative = inhibition is 21.2% (inactive). For the molecule `CCN(CC(=O)Nc1c(F)cccc1F)C(=O)c1ccc(Sc2nncn2C)c([N+](=O)[O-])c1`, the max response, negative = inhibition was 2.59% (inactive). Regarding `Cc1cccc(C(=O)NC2CCN(CC(=O)Nc3cccc(Cl)c3)CC2)c1`, the max response, negative = inhibition is -13.9% (inactive).

For `CC1(C)CC(=O)C2=C(C1)N=C1SCCC(=O)N1C2c1ccc(C(F)(F)F)cc1` (stereo not given), the max response, negative = inhibition was -94.4% (active). In the case of `Cc1cccc(CN2CCN(C3CN(Cc4ccccc4)S(=O)(=O)C3)CC2)c1` (stereo not given), the max response, negative = inhibition was -8.28% (inactive). As for `COc1ccc([C@H]2C[C@@H](n3cc(COC(=O)c4ccccc4)nn3)[C@H](O)CN2C(=O)c2cccs2)cc1`, the max response, negative = inhibition is -28.2% (inactive). As for `O=C(CN1C(=O)NC2(CCc3ccccc32)C1=O)NC1CCCCC1` (stereo not given), the figure is -24.4% (inactive); as for `Cc1c(C(=O)NCC(c2ccco2)N2CCCC2)oc2ccc(Cl)cc12` (stereo not given), -65.1% (active); as for `Cc1cccc(C(=O)NC(=S)N(C)C2CCCCC2)c1`, -4.93% (inactive). Consider `COc1ccc(N2CCN(CCNC(=O)Nc3cc(Cl)ccc3Cl)CC2)cc1`, for which the max response, negative = inhibition was -2.75% (inactive). As for `Cc1ccc(C(=O)OCC(=O)NCc2ccc3c(c2)OCO3)s1`, the figure is 5.99% (inactive); as for `Cc1cc(=O)[nH]c(SCC(=O)Nc2ccc(Br)cc2)n1`, -12.6% (inactive).

For `Cc1ccc(/C=N\n2c(-c3ccccc3)n[nH]c2=S)s1`, the max response, negative = inhibition is -72.1% (active).

For `COC(=O)c1ccc2nc(-c3ccc(F)cc3)c(Cc3ccc(C)cc3)n2c1`, the max response, negative = inhibition is 19.7% (inactive). Under `CCCS(=O)(=O)NC(=O)C1(C)CCCN(C(=O)c2ccnc(Cl)c2)C1` (stereo not given) stands -5.74% (inactive). On to `C[C@@H](NC(=O)OC(C)(C)C)c1nnc(S(=O)(=O)Cc2ccccc2)o1`, for which the max response, negative = inhibition was -110% (active). As for `CC(=O)NC1C(Oc2ccc(C=O)cc2)OC(COC(C)=O)C(OC(C)=O)C1OC(C)=O` (stereo not given), the figure is 14.4% (inactive). Under `CCc1nc2ccccc2c(C(=O)NCc2ccc(OC)cc2)c1C` stands -8.59% (inactive); under `NC(Cc1ccccc1)c1csc(Nc2cc(Oc3ccccc3)ncn2)n1` (stereo not given), 9.45% (inactive). As for `CCc1cccc(C)c1NC(=O)COC(=O)CNC(=O)c1cccs1`, the figure is 5.78% (inactive); as for `COC(=O)C(NC(=O)c1ccc(OC)cc1)(Nc1ncc(S(=O)(=O)c2ccc([N+](=O)[O-])cc2)s1)C(F)(F)F` (stereo not given), -81.6% (active); as for `Nc1ncnc2c1ncn2[C@@H]1O[C@H](C(=O)NS(=O)(=O)c2c(Cl)nc3sccn23)[C@@H](O)[C@H]1O`, 24.3% (inactive).

`COc1ccc(OC)c(NC(=O)C2(C)CCN2C(=O)Cc2ccccc2)c1` (stereo not given): the max response, negative = inhibition is 19.2% (inactive).
